Test results taken from article PMC5540273 (PLoS ONE, 2017).

Tests used:
Details in all cases: concentration: 1 μM, replicates: in singlicate; n = 1
[1] = tested on: TNNI3K
[2] = tested on: T1, TRKA
T1 construct: gene NTRK1

[3] = tested on: TRKB
[4] = tested on: T2, TRKC
T2 construct: gene NTRK3

[5] = tested on: TRPM6
[6] = tested on: TSSK1B
[7] = tested on: TSSK3
[8] = tested on: TTK
[9] = tested on: TXK
[10] = tested on: TYK2(JH1domain-catalytic)
[11] = tested on: TYK2(JH2domain-pseudokinase)
[12] = tested on: TYRO3
[13] = tested on: ULK1
[14] = tested on: ULK2
[15] = tested on: ULK3
[16] = tested on: T3, VEGFR2
T3 construct: gene KDR

[17] = tested on: T4, VPS34
T4 construct: gene PIK3C3

[18] = tested on: VRK2
[19] = tested on: WEE1
[20] = tested on: WEE2
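Note: KINOMEscan kinase panel screen.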

Row | Structure (SMILES) | %Inh [1] [%] | %Inh [2] [%] | %Inh [3] [%] | %Inh [4] [%] | %Inh [5] [%] | %Inh [6] [%] | %Inh [7] [%] | %Inh [8] [%] | %Inh [9] [%] | %Inh [10] [%] | %Inh [11] [%] | %Inh [12] [%] | %Inh [13] [%] | %Inh [14] [%] | %Inh [15] [%] | %Inh [16] [%] | %Inh [17] [%] | %Inh [18] [%] | %Inh [19] [%] | %Inh [20] [%]
1 | c1ccc(-c2n[nH]cc2Nc2ccnc3ccccc23)nc1 [GW694077] | 0 | 74 | 26 | 21 | 15 | 12 | 28 | 64 | 0 | 92 | 96.6 | 0 | 17 | 12 | 8 | 23 | 39 | 50 | 0 | 0
2 | CN1CCN(CCCNc2nccc(-c3c(-c4ccc(F)cc4)nn4cc(C(F)(F)F)ccc34)n2)CC1 [GW621581] | 0 | 0 | 11 | 5 | 1 | 0 | 0 | 0 | 14 | 28 | 12 | 0 | 20 | 0 | 8 | 0 | 8 | 0 | 0 | 0
3 | O=c1[nH]cc(-c2ccc(N3CCOCC3)cc2)c2sc(-c3cn[nH]c3)cc12 [GSK2276055] | 0 | 0 | 0 | 0 | 0 | 18 | 13 | 22 | 76 | 23 | 64 | 0 | 0 | 0 | 9 | 17 | 0 | 0 | 4 | 0
4 | Cn1cc(-c2ccc3c(c2)CCN3C(=O)Cc2cccc(F)c2)c2c(N)ncnc21 [GSK2603358] | 0 | 34 | 55 | 50 | 0 | 5 | 11 | 67 | 25 | 22 | 64 | 0 | 14 | 0 | 27 | 75 | 0 | 23 | 0 | 0
5 | COc1cccc(C2=C(Nc3ccc(Cl)c(C(=O)O)c3)C(=O)NC2=O)c1 [SB-390769] | 13 | 0 | 48 | 34 | 0 | 30 | 16 | 0 | 3 | 100 | 100 | 0 | 100 | 100 | 100 | 0 | 0 | 31 | 14 | 0
6 | Cc1ccc(C(=O)N2CC[C@@H](O)C2)cc1-n1c(C)cc(OCc2ccc(F)cc2F)c(Br)c1=O | 0 | 0 | 0 | 0 | 0 | 0 | 0 | 3 | 0 | 0 | 0 | 0 | 0 | 0 | 0 | 0 | 0 | 0 | 0 | 0
7 | COc1cccc(-c2ccc3c(NC(=O)C4CC4)n[nH]c3n2)c1 [SB-710903] | 5 | 0 | 66 | 58 | 0 | 0 | 3 | 0 | 0 | 52 | 64 | 0 | 0 | 0 | 9 | 0 | 0 | 66 | 14 | 15
8 | O=C(Nc1cccc(-c2nn3ccccc3c2-c2ccnc(Nc3cccc(C(F)(F)F)c3)n2)c1)c1c(F)cccc1F [GSK292658] | 0 | 0 | 0 | 0 | 11 | 2 | 5 | 20 | 48 | 20 | 0 | 67 | 31 | 9 | 5 | 8 | 0 | 0 | 0 | 0
9 | CCn1c(-c2nonc2N)nc2c(C#CC(C)(C)O)ncc(OCCCCN)c21.O=C(O)C(F)(F)F.O=C(O)C(F)(F)F [GSK507274] | 9 | 0 | 19 | 1 | 0 | 80 | 99.5 | 21 | 49 | 33 | 29 | 2 | 54 | 32 | 12 | 0 | 34 | 0 | 10 | 14
10 | C[C@@H](Oc1cc(-n2cnc3cc(-c4ccnc(NCCS(C)(=O)=O)c4)ccc32)sc1C(N)=O)c1ccccc1Cl [GSK907232] | 31 | 91 | 39 | 30 | 0 | 11 | 9 | 0 | 28 | 12 | 0 | 4 | 25 | 0 | 14 | 28 | 60 | 0 | 43 | 25
11 | Cc1ccc(S(=O)(=O)Nc2ccc(Nc3nccc(Nc4cccc5[nH]ncc45)n3)cc2)cc1 [GSK581271] | 7 | 0 | 33 | 24 | 11 | 4 | 11 | 0 | 77 | 42 | 93.6 | 0 | 19 | 0 | 38 | 0 | 60 | 0 | 6 | 8
12 | O=C(Nc1n[nH]c2cc(-c3ccoc3)ccc12)C1CC1 [SB-738481] | 0 | 30 | 25 | 49 | 0 | 0 | 0 | 0 | 20 | 51 | 7 | 0 | 0 | 1 | 10 | 32 | 0 | 0 | 0 | 0
13 | c1ccc(Oc2ccc(Nc3ccnc4cc(-c5ccc(CNCCN6CCOCC6)o5)ccc34)cc2)nc1 [GW567145] | 0 | 100 | 53 | 42 | 14 | 0 | 2 | 7 | 1 | 0 | 13 | 0 | 14 | 0 | 7 | 0 | 2 | 30 | 1 | 0
14 | COC(=O)Nc1nc2ccc(Oc3ccc(NC(=O)Nc4cc(C(F)(F)F)ccc4F)cc3)cc2n1C.Cl [GW692089] | 72 | 100 | 84 | 96.5 | 0 | 0 | 0 | 17 | 0 | 26 | 18 | 0 | 0 | 0 | 0 | 43 | 0 | 56 | 2 | 0
15 | Cc1ccc(F)c(C(=O)Nc2cccc(-c3nn4ccccc4c3-c3ccnc(Nc4cccc(F)c4)n3)c2)c1F [GSK361061] | 37 | 33 | 0 | 0 | 36 | 10 | 19 | 39 | 52 | 0 | 0 | 86 | 100 | 0 | 11 | 42 | 7 | 0 | 22 | 11
16 | CCc1ccc(-c2ccc3c(c2)-c2c(cnn2C)S(=O)(=O)N3C)cc1 | 0 | 0 | 0 | 0 | 1 | 5 | 0 | 0 | 0 | 0 | 0 | 5 | 0 | 0 | 0 | 14 | 45 | 7 | 0 | 0
17 | Cn1cc(-c2[nH]c3cc(NC(=O)[C@H](N)C4CCCCC4)cc4c3c2C=NNC4=O)cn1 | 54 | 91.6 | 64 | 57 | 11 | 73 | 23 | 0 | 32 | 95.1 | 87 | 73 | 68 | 98.9 | 97.6 | 90.7 | 80 | 0 | 65 | 98.2
